F508del corr – F508del CFTR correction, initial screen, CFBE line, single point; activity (quench increase), % at 7.58 µM; 0.36% of 350,000 active; CFBE cells, YFP halide quenching; stimulated with forskolin plus potentiator P3; % fluorescence drop versus neutral controls;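 active = mean added fluorescence quench of at least 8% versus neutral control, with both replicates also reaching 8%; inconclusive = only one of the mean or replicate conditions met; inactive = mean below 8% and not both replicates reaching 8%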;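 also: cells transiently co-express mutant CFTR-F508del with the halide-sensitive YFP; corrector assay measuring rescue of mutant channel to the surface after 24 h compound exposure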
CASP6 VEID inh – human caspase-6 inhibitors, primary screen, biochemical, VEID-R110 fluorescence, single point, set 2; 0.53% of 350,000 active; P55212; purified caspase-6, Z-VEID-R110 cleavage fluorescence; AID 686996, 2013; inhibition, % at 12.5 µM;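 active = mean inhibition across replicates at least about 35%, with every replicate also reaching that limit, limit read from the data; inconclusive = only one of the two criteria met; inactive = neither criterion met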
Target sequence (P55212 24-179 limits assumed): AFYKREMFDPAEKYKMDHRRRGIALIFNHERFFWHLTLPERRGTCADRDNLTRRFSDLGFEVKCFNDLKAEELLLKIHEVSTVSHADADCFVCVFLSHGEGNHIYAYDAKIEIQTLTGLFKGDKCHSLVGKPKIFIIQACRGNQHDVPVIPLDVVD
Target sequence (P55212 194-293 limits assumed): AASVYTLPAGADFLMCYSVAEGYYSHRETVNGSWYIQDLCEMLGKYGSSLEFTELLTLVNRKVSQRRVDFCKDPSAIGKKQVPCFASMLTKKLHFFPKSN
PglD inh – C. jejuni PglD acetyltransferase inhibitors, primary screen, biochemical, DTNB colorimetric, single point; AID 602405, 2012; 0.098% of 360,000 active; UDP-N-acetylbacillosamine N-acetyltransferase PglD (Campylobacter jejuni); purified PglD enzyme, DTNB colorimetric CoA detection; inhibition, % at 12.5 µM; in the data active = inhibition above about 16%, passing the limit was not always enough; inconclusive = no clear call, values can overlap the other calls
ALR H2O2 inh – inhibitors of human ALR sulfhydryl oxidase, primary screen, biochemical, H2O2 detection, HRP-luminol luminescence, single point; purified ALR, DTT oxidation; inhibition, % (concentration not given with the values); 3.8% of 290,000 active; AID 485317, 2010;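 active = mean replicate inhibition above about 79%, with every replicate also reaching it, limit read from the data; inconclusive = only one of the two criteria met; inactive = mean below limit and not every replicate reaching it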
Target sequence (P55789 whole entry, looked up): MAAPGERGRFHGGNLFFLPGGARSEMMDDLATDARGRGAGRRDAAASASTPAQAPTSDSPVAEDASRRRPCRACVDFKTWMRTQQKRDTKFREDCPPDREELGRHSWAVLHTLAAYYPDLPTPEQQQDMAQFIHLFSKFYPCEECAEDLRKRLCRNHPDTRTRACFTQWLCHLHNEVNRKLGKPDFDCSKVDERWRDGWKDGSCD
HIV Env fusion – inhibitors of HIV-1 Env-driven cell-cell fusion, primary screen, HeLa-JRFL effector, CEM21 target cells, luciferase. inhibition, % at 12.3 µM. 1.1% of 360,000 active. AID 651610, 2012;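 active = mean replicate inhibition score of at least 50 and every replicate individually at or above 50; inconclusive = only one of the two criteria met; inactive = mean below 50 and not all replicates reaching 50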
NSD2 HMT inh – NSD2 histone methyltransferase inhibitors, primary screen, biochemical, AlphaScreen, single concentration, set 2; Histone-lysine N-methyltransferase NSD2 (Homo sapiens), O96028; AID 743445, 2014; 0.54% of 310,000 active; NSD2 peptide methylation, 120 min; inhibition, % at 12.5 µM; in the data active = inhibition above about 50%
A number is an active result; i = inactive; ? = inconclusive; nt = no result shown; [ ] = dose if it differs, or a comment. An excerpt weighted towards active compounds, which were near 4.1% of everything screened.

SMILES	F508del corr	CASP6 VEID inh	PglD inh	ALR H2O2 inh	HIV Env fusion	NSD2 HMT inh
CCN(CC)C(=O)c1ccc(S(=O)(=O)N2CCC(c3nc4ccccc4s3)CC2)cc1	nt	nt	i	i	nt	i
COc1ccc(OCCN2CCC(C(=O)NC(c3ccccn3)c3ccccc3OC)CC2)cc1 (stereo not given)	i	49	i	nt	i	i
Cc1[nH]c2ccccc2c1CCNS(=O)(=O)c1ccc(S(N)(=O)=O)cc1	i	nt	i	90	i	i
COc1cccc(/C=C2/C(=O)NN(c3ccc(C)c(C)c3)C2=O)c1	i	i	i	98.5	i	i
COc1ccc(CN2CCC(C)(Oc3ccc4c(c3)OCO4)C2)c2ccccc12 (stereo not given)	i	i	i	nt	70.4	i
COc1cc(NCCCCCCCN)c2ncccc2c1	nt	nt	i	96	nt	nt
CC(=C/c1ccccc1)/C=N/n1c(-c2ccncc2)n[nH]c1=S	i	i	nt	i	64.3	i
COc1cc(/C=C(\C(=O)O)c2ccc(S(=O)(=O)N3CCCC3)s2)ccc1OCCC(C)C	i	45	i	nt	i	i
O=C(C[C@H]1C[C@@H]2c3cc(NC(=O)c4ccc5c(c4)OCO5)ccc3O[C@@H]2[C@H](CO)O1)NCc1ccc(Oc2ccccc2)cc1	i	i	i	nt	i	nt
COC(=O)[C@H]1[C@H](CO)[C@H]2Cn3c(ccc(-c4cccc(F)c4)c3=O)[C@H]2N1CC1CC1	i	i	i	nt	nt	nt
Cc1noc(C)c1NC(=O)Nc1ccc2c(c1)C(=O)N([C@@H](C)CO)C[C@@H](C)[C@@H](CN(C)S(=O)(=O)c1ccccc1)O2	i	nt	nt	nt	i	nt
COc1ccc(OC)c(NC(=O)C2(C)CCN2CCOc2ccccc2)c1 (stereo not given)	i	i	i	nt	66	i
COCCn1c(-c2ccccc2)csc1=Nc1cccnc1	i	nt	nt	i	i	i
COC(=O)[C@]12C[C@H](CC(=O)NCc3cccc(C(F)(F)F)c3)C(=O)N(Cc3ccc4c(c3)OCO4)C1=C[C@H](C(C)(C)C)O[C@@H]2C	i	i	nt	nt	59	nt
CO[C@H]1CN(C)C(=O)c2cc(NC(=O)c3ccccc3)ccc2OC[C@H](C)N(C)C[C@H]1C	i	i	i	nt	nt	nt
COc1cc(/C=N/NC(=O)CCOc2ccccc2C)cc(Br)c1O	i	nt	nt	97	i	i
CO[C@H]1CN(C)C(=O)c2cc(NC(=O)CC(F)(F)F)ccc2OC[C@@H](C)N(C(C)=O)C[C@H]1C	i	i	nt	nt	nt	nt
O=C(Cc1ccccn1)N[C@@H]1CC[C@H](CCn2cc(-c3ccc(F)cc3)nn2)O[C@H]1CO	i	i	nt	nt	nt	nt
COc1ccc(-c2cnc3c(c2)C(=O)N([C@H](C)CO)C[C@H](C)[C@@H](CN(C)S(=O)(=O)c2ccc(OC)cc2)O3)cc1	i	nt	nt	nt	i	nt
c1ccc2c(c1)oc1c(NCCN3CCOCC3)ncnc12	nt	nt	i	i	i	i
Cc1nc(N2CCC(C)CC2)c2oc3ccccc3c2n1	nt	nt	nt	i	nt	i
CN(C)c1cccc(C(=O)NC2CCCCCC2)c1	nt	nt	i	94	i	i
Cn1c(=O)[nH]c(=O)c2c1nc(Br)n2CC(O)COCc1ccccc1 (stereo not given)	nt	nt	i	91	nt	nt
C[C@@H]1CCCCO[C@@H](CN(C)S(=O)(=O)c2cccs2)[C@H](C)CN([C@@H](C)CO)C(=O)c2cc(NC(=O)Cc3ccccc3)ccc2O1	i	nt	i	nt	i	nt
O=S(=O)(NC1CCCCC1Nc1ccccc1)c1ccccc1 (stereo not given)	i	i	nt	99	i	i
SMILES	F508del corr	CASP6 VEID inh	PglD inh	ALR H2O2 inh	HIV Env fusion	NSD2 HMT inh
O=C(CCSCCC(=O)NCc1ccco1)NCc1ccco1	nt	nt	nt	i	i	i
CC1=[N+](C)N(c2ccccc2)C(=O)C1N=Cc1ccccc1Cl (stereo not given)	nt	i	i	77	i	i
CCOC(=O)/C(=C/C=C1\Sc2ccccc2N1CC)C(C)=O	nt	nt	i	87.8	nt	i
O=C(C[C@H]1C=C[C@@H](NC(=O)CN2CCOCC2)[C@@H](CO)O1)NCc1cccc(F)c1	i	i	i	nt	i	nt
CN(C)C(=O)C[C@@H]1CC[C@H](NC(=O)Nc2cccc(F)c2)[C@@H](CO)O1	i	i	i	nt	i	nt
Cc1cccc(N2C(=O)C(O)=C(C(=O)c3cccs3)C2c2cccc(Oc3ccccc3)c2)n1 (stereo not given)	i	i	i	98	i	i
Cc1noc(C)c1NC(=O)Nc1ccc2c(c1)C(=O)N([C@@H](C)CO)C[C@@H](C)[C@@H](CN(C)Cc1ccc(C(F)(F)F)cc1)OCCCC[C@@H](C)O2	i	i	i	nt	i	nt
CCNC(=O)C[C@H]1CC[C@@H](NS(=O)(=O)c2ccc(F)cc2)[C@H](CO)O1	i	i	i	nt	i	nt
O=C(CCNC(=O)c1ccc(Br)cc1)NNC(=O)COc1ccccc1F	i	i	nt	i	73.5	i
CC(=O)Nc1cccc(N=NN2CCCCC2)c1	i	i	i	88.0	i	i
Cc1cc(/C=N/n2cnnc2)c(C)n1-c1ccc(OCc2ccc(Cl)cc2Cl)cc1	nt	nt	nt	i	nt	nt
CCCCOC(=O)c1ccc(NC(=O)CSC2=Nc3ccccc3C3CC=NN23)cc1 (stereo not given)	nt	nt	i	100	i	i
CCOC(=O)C1CCCN(c2c(NCCCN(CC)c3cccc(C)c3)c(=O)c2=O)C1 (stereo not given)	nt	nt	i	98	nt	i
C=CCn1c(SCC(=O)Nc2ccccc2C)nnc1-c1ccncc1	nt	nt	i	i	nt	i
CC(=O)C1=C(O)C(=O)N(c2ccc(O)cc2)C1c1ccc(C)cc1 (stereo not given)	i	i	i	98.8	i	i
Cc1cccc(NC(=O)CSc2nc(-c3ccccc3)c(C#N)c(=O)[nH]2)c1C	nt	nt	nt	91	nt	i
Cc1oc2cc3oc(=O)c(CC(=O)N[C@@H](C)C(=O)NC(Cc4ccc(Cl)cc4)C(=O)O)c(C)c3cc2c1C (stereo not given in full)	i	nt	i	98	nt	nt
COc1ccc(NC(=O)Nc2ccc3c(c2)C(=O)N([C@H](C)CO)C[C@H](C)[C@H](CN(C)Cc2ccccc2)OCCCC[C@H](C)O3)cc1	i	i	i	nt	74[16.7 µM]	nt
NC(CSCc1ccccc1Cl)C(=O)O (stereo not given)	i	i	nt	i	i	i
CCN(CC)c1ccc(NC(=O)COC(=O)Cc2ccsc2)cc1	i	i	i	nt	i	i
CC(C)NC(=O)Nc1ccc2c(c1)C(=O)N([C@H](C)CO)C[C@H](C)[C@@H](CN(C)C(=O)Nc1ccc(F)cc1)O2	i	i	i	nt	i	nt
CO[C@@]12[C@@H]3N[C@@H]3CN1C1=C(C(=O)C(N)=C(C)C1=O)[C@@H]2COC(N)=O	14	i	nt	nt	63	i
CC(C)(C)OC(=O)NCCCC[C@H](NC(=O)c1nc[nH]c1C(=O)NCc1ccccc1)C(=O)OC(C)(C)C	i	i	i	i	i	nt
COCC(=O)N1CC2(C1)[C@H](c1ccccc1)[C@H](CO)N2C(=O)c1ccccc1	i	i	nt	nt	nt	nt
CC(=O)N1CCCCN2[C@H](CO)[C@@H](c3ccc(-c4ccc(C)cc4)cc3)[C@H]2C1	i	i	i	nt	nt	nt
N#Cc1c(-c2ccccc2)nc(SCC(=O)Nc2ccc(OC(F)(F)Cl)cc2)[nH]c1=O	i	i	i	99	i	i
O=C1ON=C(c2ccccc2)/C1=C\c1ccco1	i	36	i	nt	i	i
CCCC#Cc1ccc2c(c1)O[C@@H](CN(C)C(=O)c1ccccn1)[C@H](C)CN([C@H](C)CO)S2(=O)=O	i	i	i	nt	i	nt
Cc1nc(SCC(=O)Nc2nccs2)c(C#N)c(C)c1C	i	i	i	i	i	i

Compound activity: PubChem, Broad Institute
